Source: PubChem BioAssay (NCI)
Compounds without any hit were thinned out: in the full panel of roughly 83,000, 20% have a hit.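 Treatment: one concentration, 48 hours, 96-well format. Scoring: percent growth, with anything below 10 considered active.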 Active and inactive are the calls of the source.

How the values were obtained:
Assay in all cases: NCI-60 one-dose screen, 48 h (100 = growth as untreated, 0 = no growth, -100 = all killed)
SR leukemia = conditions: 10 µM unless noted
RPMI-8226 leukemia = conditions: 10 µM unless noted
OVCAR-8 ovarian = conditions: 10 µM unless noted
OVCAR-5 ovarian = conditions: 10 µM unless noted
SK-OV-3 ovarian = conditions: 10 µM unless noted
IGROV1 ovarian = conditions: 10 µM unless noted
OVCAR-3 ovarian = conditions: 10 µM unless noted
HS 578T breast = conditions: 10 µM
NCI/ADR-RES ovarian = conditions: 10 µM unless noted
T-47D breast = conditions: 10 µM unless noted
BT-549 breast = conditions: 10 µM unless noted
MDA-MB-435 melanoma = conditions: 10 µM unless noted
SW-620 colon = conditions: 10 µM unless noted
MCF7 breast = conditions: 10 µM unless noted
HCT-116 colon = conditions: 10 µM unless noted
HCC-2998 colon = conditions: 10 µM unless noted
KM12 colon = conditions: 10 µM unless noted
OVCAR-4 ovarian = conditions: 10 µM unless noted

Measured: growth

CSC(=S)N/N=C(\C)c1ccccn1
inactive: RPMI-8226 leukemia 12% | OVCAR-8 ovarian 14.6% | OVCAR-5 ovarian 27.1% | SK-OV-3 ovarian 30.2% | IGROV1 ovarian 19.4% | HS 578T breast 38.1% | NCI/ADR-RES ovarian 12.8% | T-47D breast 21.8% | BT-549 breast 28.8% | MDA-MB-435 melanoma 35.8% | SW-620 colon 29.5% | HCC-2998 colon 28% | KM12 colon 19.9%
active: SR leukemia -3.68% | OVCAR-3 ovarian 5.95% | MCF7 breast 7.66% | HCT-116 colon 9.68%

O=C(O)C1[S][Sb]([CH](C(=O)O)[CH](C(=O)O)[Sb]2[S]C(C(=O)O)C(C(=O)O)[S]2)[S]C1C(=O)O (configuration not stated)
inactive: SR leukemia 50.2% | RPMI-8226 leukemia 91.9% | OVCAR-8 ovarian 96.2% | OVCAR-5 ovarian 118% | SK-OV-3 ovarian 103% | IGROV1 ovarian 87.8% | OVCAR-3 ovarian 95.7% | HS 578T breast 101% | NCI/ADR-RES ovarian 104% | T-47D breast 86.8% | BT-549 breast 63.8% | MDA-MB-435 melanoma 116% | SW-620 colon 103% | MCF7 breast 67.9% | HCT-116 colon 100% | HCC-2998 colon 108%

C/C(CC(=O)NNc1ccc([N+](=O)[O-])cc1)=N\Nc1ccc([N+](=O)[O-])cc1
inactive: SR leukemia 46.9% | RPMI-8226 leukemia 72.1% | OVCAR-8 ovarian 81.3% | OVCAR-5 ovarian 48.8% | SK-OV-3 ovarian 90.6% | IGROV1 ovarian 78.3% | OVCAR-3 ovarian 73.7% | HS 578T breast 86.2% | NCI/ADR-RES ovarian 49.7% | T-47D breast 50% | BT-549 breast 99.6% | SW-620 colon 48.6% | MCF7 breast 83.8% | HCT-116 colon 47.3% | HCC-2998 colon 74.5% | KM12 colon 25.4%

[Ag].[Ag].[NH-]S(=O)(=O)c1ccc(N=Nc2cc(N=Nc3ccc(S([NH-])(=O)=O)cc3)c3c(NC(=O)C(Cl)Cl)cccc3c2OC(=O)C(Cl)Cl)cc1.[c-]1nccs1.[c-]1nccs1
inactive: SR leukemia 72.1% | RPMI-8226 leukemia 83.5% | OVCAR-5 ovarian 120% | OVCAR-4 ovarian 110% | SK-OV-3 ovarian 114% | IGROV1 ovarian 76.2% | OVCAR-3 ovarian 72.7% | HS 578T breast 76.3% | NCI/ADR-RES ovarian 90.4% | BT-549 breast 104% | MDA-MB-435 melanoma 87.2% | SW-620 colon 58.7% | MCF7 breast 50.8% | HCT-116 colon 65.4% | HCC-2998 colon 99.1% | KM12 colon 80.9%
active: T-47D breast 7.8%

Cc1c(C)c(C)c([N+](=O)[O-])c([N+](=O)[O-])c1C
inactive: SR leukemia 99.8% | RPMI-8226 leukemia 119% | OVCAR-8 ovarian 102% | OVCAR-5 ovarian 84.5% | SK-OV-3 ovarian 111% | IGROV1 ovarian 122% | OVCAR-3 ovarian 98.5% | HS 578T breast 96.5% | NCI/ADR-RES ovarian 99.4% | BT-549 breast 101% | MDA-MB-435 melanoma 88.6% | SW-620 colon 106% | MCF7 breast 97% | HCT-116 colon 109% | HCC-2998 colon 103% | KM12 colon 98.1%

CCSc1ccc([C@@H]2[C@@H](O)C(=O)N2c2cc(OC)c(OC)c(OC)c2)cc1
active: RPMI-8226 leukemia 8.48% | OVCAR-3 ovarian -3.92% | NCI/ADR-RES ovarian 8.62% | BT-549 breast 9.68% | MDA-MB-435 melanoma -32.4% | HCT-116 colon 2.13%
inactive: SR leukemia 11.7% | OVCAR-5 ovarian 54.8% | OVCAR-4 ovarian 41.7% | SK-OV-3 ovarian 39.1% | IGROV1 ovarian 32.5% | HS 578T breast 46.5% | T-47D breast 76.6% | SW-620 colon 22.3% | MCF7 breast 20.1% | HCC-2998 colon 29.6% | KM12 colon 11.3%

CCCCNCC(O)c1cc(-c2ccc(C(F)(F)F)cc2)nc(-c2ccc(C(F)(F)F)cc2)c1 (configuration not stated)
active: SR leukemia -63.7% | RPMI-8226 leukemia -49.9% | OVCAR-5 ovarian -74.9% | OVCAR-4 ovarian -93.9% | SK-OV-3 ovarian -75.8% | IGROV1 ovarian -59.7% | OVCAR-3 ovarian -90.8% | HS 578T breast -57.8% | NCI/ADR-RES ovarian -53.9% | T-47D breast -80.3% | BT-549 breast -31.2% | MDA-MB-435 melanoma -68.6% | SW-620 colon -82.1% | MCF7 breast -84.8% | HCT-116 colon -88.5% | HCC-2998 colon -75.8% | KM12 colon -89.2%

c1ccc(C(CC2=NCCCN2)c2ccccc2)cc1
inactive: SR leukemia 103% | RPMI-8226 leukemia 116% | OVCAR-8 ovarian 101% | OVCAR-5 ovarian 95.9% | SK-OV-3 ovarian 95.5% | OVCAR-3 ovarian 117% | HS 578T breast 95.7% | NCI/ADR-RES ovarian 101% | T-47D breast 101% | BT-549 breast 95.1% | MDA-MB-435 melanoma 94% | SW-620 colon 100% | MCF7 breast 94.1% | HCT-116 colon 97.3% | HCC-2998 colon 102% | KM12 colon 99.7%

C/C(=C\C(=N\N=C(N)N)c1ccc(Cl)cc1)c1ccc(Cl)cc1
active: SR leukemia -67.9% | RPMI-8226 leukemia -40.2% | OVCAR-8 ovarian -80.9% | OVCAR-5 ovarian -75.5% | SK-OV-3 ovarian -22.4% | IGROV1 ovarian -60.6% | OVCAR-3 ovarian -87.7% | HS 578T breast -50.9% | NCI/ADR-RES ovarian -69.6% | T-47D breast -79.6% | BT-549 breast -84.1% | MDA-MB-435 melanoma -62.9% | SW-620 colon -72.7% | MCF7 breast -78.4% | HCT-116 colon -85.9% | HCC-2998 colon -87.3% | KM12 colon -88.2%

CCC1CCc2nc3sc(C(=O)Nc4cccc(F)c4)c(N)c3cc2C1 (configuration not stated)
active: MDA-MB-435 melanoma -12.6%
inactive: SR leukemia 12.5% | RPMI-8226 leukemia 44.9% | OVCAR-8 ovarian 86.6% | OVCAR-5 ovarian 90.5% | OVCAR-4 ovarian 99.2% | SK-OV-3 ovarian 83.1% | HS 578T breast 79.5% | NCI/ADR-RES ovarian 61.8% | T-47D breast 89.9% | BT-549 breast 88.1% | SW-620 colon 40.6% | MCF7 breast 12.6% | HCT-116 colon 60% | HCC-2998 colon 91.6% | KM12 colon 41.3%

CCCCNCCC(O)c1cc2ccc(C(F)(F)F)cc2c2cc(C(F)(F)F)ccc12 (configuration not stated)
active: SR leukemia -70.2% | RPMI-8226 leukemia -42.8% | OVCAR-8 ovarian -77.3% | OVCAR-5 ovarian -79.9% | SK-OV-3 ovarian -34% | IGROV1 ovarian -60.9% | OVCAR-3 ovarian -84.8% | HS 578T breast -55.2% | NCI/ADR-RES ovarian -74.5% | T-47D breast -76.3% | BT-549 breast 4.84% | MDA-MB-435 melanoma -69.3% | SW-620 colon -76.2% | MCF7 breast -79.3% | HCT-116 colon -87.3% | HCC-2998 colon -78.5% | KM12 colon -85.2%

COc1ccc2c(c1)CCCC21C(=O)Nc2c(Cl)cccc21 (configuration not stated)
inactive: SR leukemia 29.6% | RPMI-8226 leukemia 82.9% | OVCAR-5 ovarian 92.9% | OVCAR-4 ovarian 96.1% | SK-OV-3 ovarian 71.9% | IGROV1 ovarian 88.5% | OVCAR-3 ovarian 76.3% | HS 578T breast 85.8% | NCI/ADR-RES ovarian 18.3% | T-47D breast 87.6% | BT-549 breast 91% | SW-620 colon 42.8% | MCF7 breast 81.8% | HCT-116 colon 49.5% | HCC-2998 colon 88.3%
active: MDA-MB-435 melanoma -11.8%

CC(=O)N(C)c1ccc(Nc2cc(C)[nH]c3ccc4ncnc4c23)cc1
inactive: SR leukemia 11.1% | RPMI-8226 leukemia 56.2% | OVCAR-5 ovarian 63.5% | OVCAR-4 ovarian 77.9% | SK-OV-3 ovarian 74.3% | OVCAR-3 ovarian 76.3% | HS 578T breast 75.1% | NCI/ADR-RES ovarian 101% | T-47D breast 47.5% | BT-549 breast 61.6% | MDA-MB-435 melanoma 81.3% | SW-620 colon 45.5% | MCF7 breast 28.3% | HCT-116 colon 19.2% | HCC-2998 colon 26.9% | KM12 colon 67.6%
active: IGROV1 ovarian 1.11%

Nc1ccc(C(OC(=O)c2cc3ccccc3c(Cc3c(O)c(C(=O)OC(c4ccc(N)cc4)(c4ccc(N)cc4)c4ccc(N)cc4)cc4ccccc34)c2O)(c2ccc(N)cc2)c2ccc(N)cc2)cc1
active: RPMI-8226 leukemia 2.08% | OVCAR-3 ovarian -14.3% | HS 578T breast -18.4% | BT-549 breast -4.24% | MDA-MB-435 melanoma 6.93% | MCF7 breast 9.51% | HCT-116 colon 8.88% | HCC-2998 colon 9.42% | KM12 colon 5.29%
inactive: SR leukemia 13.1% | OVCAR-8 ovarian 13.5% | OVCAR-5 ovarian 38.8% | SK-OV-3 ovarian 15.7% | IGROV1 ovarian 47.4% | NCI/ADR-RES ovarian 57.1% | T-47D breast 17.2% | SW-620 colon 15.9%

CC1C2CCC(C2)C1COCCOCCO (configuration not stated)
inactive: SR leukemia 105% | RPMI-8226 leukemia 108% | OVCAR-8 ovarian 102% | OVCAR-5 ovarian 107% | SK-OV-3 ovarian 110% | IGROV1 ovarian 113% | OVCAR-3 ovarian 112% | HS 578T breast 110% | NCI/ADR-RES ovarian 104% | T-47D breast 98.7% | BT-549 breast 104% | MDA-MB-435 melanoma 110% | SW-620 colon 101% | MCF7 breast 105% | HCT-116 colon 108% | HCC-2998 colon 105% | KM12 colon 110%

O=C(c1ccccc1)N(CCCCl)C(=O)N(CCCCl)C(=O)c1ccccc1
inactive: SR leukemia 101% | RPMI-8226 leukemia 88.1% | OVCAR-8 ovarian 97.2% | OVCAR-5 ovarian 87% | SK-OV-3 ovarian 84.5% | IGROV1 ovarian 90.7% | OVCAR-3 ovarian 93.7% | HS 578T breast 93.9% | NCI/ADR-RES ovarian 91.1% | T-47D breast 93.1% | BT-549 breast 103% | MDA-MB-435 melanoma 89.6% | SW-620 colon 89.8% | MCF7 breast 119% | HCT-116 colon 90.9% | HCC-2998 colon 95.3% | KM12 colon 88.3%

CCOC(C)(c1ccc(Cl)cc1)C1CCNCC1 (configuration not stated)
inactive: SR leukemia 88.1% | RPMI-8226 leukemia 114% | OVCAR-8 ovarian 100% | OVCAR-5 ovarian 102% | SK-OV-3 ovarian 96.1% | OVCAR-3 ovarian 110% | HS 578T breast 92.7% | NCI/ADR-RES ovarian 92.5% | T-47D breast 91.7% | BT-549 breast 99.5% | MDA-MB-435 melanoma 109% | SW-620 colon 79% | MCF7 breast 94.8% | HCT-116 colon 97.8% | HCC-2998 colon 89.4% | KM12 colon 98.2%
